# Compound activity as filed in PubChem.
# DAX1 inh-1: DAX1 (NR0B1) inhibitors, primary screen, cell-based, HEK293, Gal4-DAX1, luciferase luminescence | Nuclear receptor subfamily 0 group B member 1 (Homo sapiens), P51843 | HEK293 Gal4-DAX1 luciferase reporter | 0.99% of 340,000 active | inhibition, % at 6.75 µM;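 active means inhibition above the mean over all tested compounds plus 3 SD, cut at about 4.2% in these data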;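 further: 0% = DAX1-transfected cells with DMSO and 100% = empty-vector control cells with DMSO; inhibition shows as a rise in luminescence from relieved DAX1 repression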
# Target sequence (P51843 207-470 limits assumed): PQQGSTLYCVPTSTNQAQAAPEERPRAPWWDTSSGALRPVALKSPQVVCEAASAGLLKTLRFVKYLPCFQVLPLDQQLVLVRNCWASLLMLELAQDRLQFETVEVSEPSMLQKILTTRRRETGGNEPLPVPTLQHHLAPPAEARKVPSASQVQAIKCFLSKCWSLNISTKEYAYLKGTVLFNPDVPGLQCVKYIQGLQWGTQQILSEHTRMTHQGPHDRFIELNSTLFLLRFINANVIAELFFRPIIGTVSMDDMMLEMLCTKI
# hcDAF-12 act: H. contortus DAF-12 nuclear receptor activators, primary screen, cell-based, luminescence, HEK293, lit1-tk-luc reporter; HEK293 hcDAF-12 lit1-tk-luc reporter; 0% DMSO, 100% Δ7-dafachronic acid; activation, % at 6.8 µM; 1.4% of 370,000 active; AID 652067, 2013;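 active means activation above the mean of all tested compounds plus 3 SD, cut at about 5.5% in these data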;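 further: 100% = response to 3 µM Δ7-dafachronic acid high control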
# ssDAF12 agonist: S. stercoralis DAF-12 nuclear receptor activators, primary screen, cell-based, luminescence, HEK293, GRIP1 co-expression, lit1-tk-luc; HEK293 ssDAF-12/GRIP1 lit1-tk-luc reporter; % of 3 µM dafachronic acid response; 1% of 370,000 active; activation, % at 6.8 µM;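 active means activation above the mean over all tested compounds plus 3 SD, cut at about 0.9% in these data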;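 further: 0% = DMSO-only wells and 100% = 3 µM delta7-dafachronic acid wells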
# hgDAF12 agonist: H. glycines DAF-12 receptor agonists, primary screen, cell-based, luminescence, HEK293, GAL4 fusion, UAS-luciferase. AID 687014, 2013. HEK293 GAL4-hgDAF12 UAS-luciferase reporter, agonist luminescence; normalized to butyrate control. Nuclear hormone receptor DAF-12 (Heterodera glycines), GAL4 fusion. activation, % at 6.8 µM. 1.8% of 370,000 active;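 active means activation above a cutoff set at the mean of all screened compounds plus 3 SD, cut at about 10% in these data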;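 further: 0% = DMSO wells and 100% = sodium butyrate wells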
# DAX1 inh-2: DAX1 (NR0B1) inhibitors on StAR promoter, primary screen, cell-based, luminescence, SF-1 (NR5A1), full-length DAX-1. inhibition, % at 6.8 µM. HEK293T StAR-luciferase reporter, SF-1/DAX-1 repression relief. 1.1% of 370,000 active;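 active means inhibition above the mean over all tested compounds plus 3 SD, cut at about 3.6% in these data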;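 further: 0% = DAX-1 cells with DMSO and 100% = cells lacking DAX-1 with DMSO; higher inhibition means more luminescence from relief of DAX-1 repression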
# Active calls of the source: *; . = no result given. Hits are enriched below; roughly 4.1% of the tested compounds scored in any of these assays.
SMILES,DAX1 inh-1,hcDAF-12 act,ssDAF12 agonist,hgDAF12 agonist,DAX1 inh-2
CCNC(=O)Nc1ccc2c(c1)C(=O)N(C)[C@H]1CC[C@H](CC(=O)N[C@H](C)c3ccccc3)O[C@@H]1CO2,.,1,-1,1,0
O=C(Cc1ccc(-c2ccccc2)cc1)N1CCOCC1,0,0,-1,-2,0
COC(=O)CCC(=O)OC1(C)C(=O)C=C2C=C(C3CC3)N(CCc3c[nH]c4ccccc34)C=C2C1=O (stereo unspecified),0,6.3*,0,1,0
CCn1c(=O)c2cc(C(=O)Nc3ccc(OC)cc3OC)sc2c2ccccc21,4.2*,-1,-1,0,0
O=C(COC(=O)c1ccncc1)c1ccc(Br)cc1,4.6*,1,-1,-2,1
CC(=O)N[C@H]1C[C@@H]2O[C@H](CO)CC[C@@H]2O[C@@H]1CCc1ccc(-c2ccc(F)cc2)cc1,.,-1,-1,-1,0
O=C(N/N=C/c1ccc(O)cc1)c1csc2c1CCCC2,0,-3,-1,11*,1
O=C(NNC(=S)Nc1ccccc1)c1cc(Br)ccc1Cl,0,6.1*,0,4,0
O=C(Nc1cccc([N+](=O)[O-])c1)c1cc2ccccc2cc1O,-7,-2,-2,-6,-3
O=C(CCCn1c(=O)oc2ccccc21)N1CCc2ccccc2C1,0,7.9*,1,5,1
COc1ccc(/C=c2\sc3nc(-c4ccccc4OC)nn3c2=O)c(OC)c1,0,4,0.9*,2,0
COc1cccc(/C=C/C(=O)c2ccc[nH]2)c1,2,3,1.2*,6,1
Cc1ccc(-n2nc3ccc(N)cc3n2)cc1Cl,2,6.2*,0,6,2
CN(C(=O)c1cccc(NC(=O)Cc2ccc(NC(=O)C3CCN(C(=O)c4ccccc4)CC3)cc2)c1)C1CCC1,3,-1,1.2*,-1,0
O=C(CSc1nnc(-c2ccccc2)n1-c1ccc(Cl)cc1)Nc1cccc2ccccc12,.,-3,-1,1,-1
Cc1cccc(N/C=C/c2onc(C)c2[N+](=O)[O-])c1,2,4,1,8,2
CCOc1ccc2nc(NC(=O)NC3CCCCC3)sc2c1,0,0,-1,-1,0
CCOC(=O)N1CCN(C(=O)C[C@H]2C[C@@]3(C(=O)OC)C(=C[C@H](C(C)C)O[C@@H]3C3CC3)N(CCC3=CCCCC3)C2=O)CC1,.,-4,-1,-3,0
NC(=O)C1CCN(C(=O)Nc2csc3ccccc23)CC1,.,2,1.0*,1,0
Cc1ccccc1N(CC(=O)N/N=C/c1ccc(F)cc1)C(=O)c1ccccc1,-1,-3,0.9*,0,0
Cc1ccc(OCCn2c(=O)n(C)c3ccccc32)cc1,0,3,0,13*,2
Cc1ccc(C(=O)NCCN2C(=O)C3C4C=CC(C4)C3C2=O)cc1 (stereo unspecified),.,-3,-1,3,0
Cc1noc(C)c1NC(=O)N(C)C[C@H]1OCc2cn(nn2)CCCC(=O)N([C@H](C)CO)C[C@@H]1C,.,0,0,0,2
NS(=O)(=O)c1ccc(Nc2nc(-c3ccc(F)cc3)cs2)cc1,.,-2,-2,1,-1
CC(C)CCN1C(=O)COc2ccccc2C1c1nnnn1-c1ccc2c(c1)OCCO2 (stereo unspecified),.,-2,-1,2,0
SMILES,DAX1 inh-1,hcDAF-12 act,ssDAF12 agonist,hgDAF12 agonist,DAX1 inh-2
Cc1cc2nc(-c3ccc(F)cc3)c(Cc3cccc(Cl)c3)n2c(C)c1Br,.,5.6*,1.5*,1,1
Cc1[nH]n(-c2ccccc2)c(=O)c1/C=N/N(C)c1ccccc1,0,3,1.8*,0,0
CCC(=O)N1N=C(c2ccc(NS(C)(=O)=O)cc2)CC1c1ccc(N(C)C)cc1 (stereo unspecified),-1,1,-1,13*,0
CCOc1ccc(CCN2C(=O)C(=O)N([C@@H](CC(C)C)CN3CCC[C@@H]3CN3C(=O)C(=O)NC[C@@H]3Cc3ccccc3)C[C@@H]2Cc2ccc(O)cc2)cc1,0,0,-1,0,-1
O=[N+]([O-])c1ccc(NN=CCCc2ccccc2)nc1,1,1,0,13*,1
Cc1cc(NC(=O)CSc2nc3c(sc4ccccc43)c(=O)n2CCc2ccccc2)n[nH]1,-2,0,-1,1,0
CCCN(CC1CC1)c1nc(C)nc2c1nnn2Cc1ccccc1,.,-1,-2,1,-1
COC(=O)c1c(-c2ccc(OC)cc2)sc2ccc(OC)cc12,3,4,1.6*,7,1
COc1ccc(NC(=O)NC(=O)c2ccccc2)cc1,2,2,0,3,0
COc1ccc(CN2C(=O)CCCC2(C)c2nnnn2-c2c(C)cccc2C)cc1OC (stereo unspecified),.,-2,-2,-1,-1
O=c1/c(=C/c2cccc3ccccc23)sc2ncnn12,1,1,-1,-2,0
COc1ccc(S[C@]2(C(=O)N3CCCC3)CC(=O)N(C(=O)Nc3ccc(C)c(Cl)c3)[C@@H]2c2ccc(OC)cc2)cc1,.,-1,-1,-1,0
CC(C)NC(=O)Nc1ccc2c(c1)C(=O)N([C@H](C)CO)C[C@H](C)[C@@H](CN(C)C(=O)Nc1ccc(C(F)(F)F)cc1)O2,4.5*,1,0,1,0
NCCOc1cnn(-c2ccccc2Cl)c(=O)c1Cl,3,2,1.0*,1,0
COC(=O)[C@H]1C[C@@]2(N3CCCCC3)c3ccccc3N[C@H]2N1S(=O)(=O)c1ccc([N+](=O)[O-])cc1,.,-2,-1,4,-1
CCOc1ccc2nc(NC(=O)Cc3cccs3)sc2c1,0,.,.,.,.
COc1ccc(Br)cc1C=NNC(=O)c1ccncc1,.,-1,-2,-1,1
CC(C)(C)NC(=O)C(c1cccnc1)N(C(=O)c1ccc(Cl)nc1)C1CCCC1 (stereo unspecified),0,-1,-1,0,0
Cc1ccc(-c2nc3cc(C)c(Br)c(C)n3c2Cc2ccccc2)cc1,.,5.6*,0,10,1
CC(C)C1=CC2C3C(=O)N(c4ccccc4)C(=O)C3C1C(=O)C2(C)O (stereo unspecified),.,-1,-1,4,0
Cn1c(COc2ccc([N+](=O)[O-])cc2)nnc1SCC(=O)NCC1CCCO1 (stereo unspecified),-1,-2,1.0*,0,0
